“And” between values parts separate entries of the source, which are not always exact repeats. Equal values may be shown once. Some structures have more than one record in an assay (separate samples or runs), and their calls can disagree. The source made the active and inactive calls. How the source made its calls: active means hit-call score of the fitted dose curve at least 0.9, where 1 is the maximum; inactive means score below 0.9.
Experiments:
[1] = read-out: Macrophage colony-stimulating factor (MCSF), CSF1 (gene 1435); assay: BSK_hDFCGF_MCSF: BioMAP Diversity Plus: hDFCGF Assay for Macrophage colony-stimulating factor (MCSF) Biomarker Activity (AID 2283060); conditions: primary human foreskin fibroblasts; actives raise or lower the signal
Outline: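 fibroblasts (human foreskin, primary), 24 h post-dose; M-CSF by ELISA; bidirectional fit, DMSO = baseline.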

[2] = read-out: TIMP metallopeptidase inhibitor 1 (TIMP1), TIMP1 (gene 7076); assay: BSK_hDFCGF_TIMP1: BioMAP Diversity Plus: hDFCGF Assay for TIMP metallopeptidase inhibitor 1 (TIMP1) Biomarker Activity (AID 2283062); conditions: primary human foreskin fibroblasts; actives raise or lower the signal
Outline: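 Bidirectional curve fitting against DMSO baseline yielded this endpoint, based on ELISA detection of TIMP-1 in primary human foreskin fibroblasts exposed to compound for 24 h.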

[3] = read-out: Monokine induced gamma interferon (MIG), CXCL9 (gene 4283); assay: BSK_hDFCGF_MIG: BioMAP Diversity Plus: hDFCGF Assay for Monokine induced gamma interferon (MIG) Biomarker Activity (AID 2283063); conditions: primary human foreskin fibroblasts; actives raise or lower the signal
Outline: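 Endpoint derived by bidirectional fitting relative to DMSO; MIG quantified via ELISA in primary human foreskin fibroblasts harvested 24 h after dosing.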

[4] = read-out: Matrix Metallopeptidase 1 (MMP1), MMP1 (gene 4312); assay: BSK_hDFCGF_MMP1: BioMAP Diversity Plus: hDFCGF Assay for Matrix Metallopeptidase 1 (MMP1) Biomarker Activity (AID 2283064); conditions: primary human foreskin fibroblasts; actives raise or lower the signal
Outline: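 hDFCGF primary fibroblasts (human foreskin); chemical added; 24 h; MMP1 by ELISA; bidirectional fit vs DMSO.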

[5] = read-out: Vascular cell adhesion molecule 1 (VCAM1), VCAM1 (gene 7412); assay: BSK_hDFCGF_VCAM1: BioMAP Diversity Plus: hDFCGF Assay for Vascular cell adhesion molecule 1 (VCAM1) Biomarker Activity (AID 2283065); conditions: primary human foreskin fibroblasts; actives raise or lower the signal;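 on AC50: VCAM-1 protein level quantified by ELISA after 24 h chemical exposure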
Outline: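 Measured after 24 h chemical treatment of primary human skin fibroblasts, VCAM-1 was detected by ELISA and concentration-response analysed in both directions versus DMSO vehicle.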

[6] = read-out: Plasminogen activator inhibitor-1 (PAI1), SERPINE1 (gene 5054); assay: BSK_hDFCGF_PAI1: BioMAP Diversity Plus: hDFCGF Assay for Plasminogen activator inhibitor-1 (PAI1) Biomarker Activity (AID 2283066); conditions: primary human foreskin fibroblasts; actives raise or lower the signal
Outline: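 PAI-1 levels, determined by ELISA, served as the endpoint in human foreskin fibroblast cultures exposed to compound for 24 h, with DMSO as baseline.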

[7] = read-out: Intercellular Adhesion Molecule 1 (ICAM1), ICAM1 (gene 3383); assay: BSK_KF3CT_ICAM1: BioMAP Diversity Plus: KF3CT Assay for Intercellular Adhesion Molecule 1 (ICAM1) Biomarker Activity (AID 2283067); conditions: primary human keratinocytes with fibroblasts; actives raise or lower the signal
Outline: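 Bidirectional curve fitting against a DMSO baseline was applied to ICAM-1 ELISA signal from primary human skin co-cultures harvested 24 h after treatment, with SRB staining of parallel wells for overt cytotoxicity.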

[8] = read-out: Interferon-gamma inducible Protein 10 (IP10), CXCL10 (gene 3627); assay: BSK_KF3CT_IP10: BioMAP Diversity Plus: KF3CT Assay for Interferon-gamma inducible Protein 10 (IP10) Biomarker Activity (AID 2283068); conditions: primary human keratinocytes with fibroblasts; actives raise or lower the signal
Outline: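 In a primary skin co-culture of keratinocytes and fibroblasts, IP-10 is quantified by ELISA at 24 h after dosing. SRB staining of parallel wells monitors overt toxicity. Curves are fitted both directions against DMSO.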

[9] = BSK_KF3CT_SRB: Viability Assessment in the BioMAP Diversity Plus: KF3CT Assay (AID 2283069); conditions: primary human keratinocytes with fibroblasts;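 further: total protein by sulforhodamine B staining as a cytotoxicity measure; read 24 h after compound addition; fitted for both signal gain and loss against DMSO baseline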
Outline: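 Keratinocytes co-cultured with foreskin fibroblasts (human primary); chemical added, 24 h; fix 10% TCA, stain 0.1% SRB, A560. Bidirectional fit vs DMSO.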

[10] = read-out: Interleukin-1 alpha (IL1a), IL1A (gene 3552); assay: BSK_KF3CT_IL1a: BioMAP Diversity Plus: KF3CT Assay for Interleukin-1 alpha (IL1a) Biomarker Activity (AID 2283070); conditions: primary human keratinocytes with fibroblasts; actives raise or lower the signal
Outline: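 Chemicals were dosed onto co-cultured human keratinocytes and foreskin fibroblasts, IL-1a was quantified by ELISA at 24 h, and activity was fitted in both directions relative to DMSO controls.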

[11] = read-out: TIMP metallopeptidase inhibitor 2 (TIMP2), TIMP2 (gene 7077); assay: BSK_KF3CT_TIMP2: BioMAP Diversity Plus: KF3CT Assay for TIMP metallopeptidase inhibitor 2 (TIMP2) Biomarker Activity (AID 2283071); conditions: primary human keratinocytes with fibroblasts; actives raise or lower the signal
Outline: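 Keratinocyte–fibroblast co-culture, 24 h exposure; TIMP-2 ELISA, DMSO-normalised bidirectional fit. Parallel SRB (0.1%, TCA-fixed, 560 nm) total-protein staining gauges cytotoxicity.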

[12] = read-out: C-C motif chemokine 2 (Homo sapiens) (UniProt P13500); assay: BSK_KF3CT_MCP1: BioMAP Diversity Plus: KF3CT Assay for Monocyte Chemoattractant Protein 1 (MCP1/CCL2) Biomarker Activity (AID 2283073); conditions: primary human keratinocytes with fibroblasts; actives raise or lower the signal
Outline: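 Biomarker MCP-1 is measured by ELISA in primary human keratinocytes co-cultured with foreskin fibroblasts, 24 h after chemical treatment; DMSO serves as the negative control and activity baseline.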

[13] = read-out: Matrix Metallopeptidase 9 (MMP9), MMP9 (gene 4318); assay: BSK_KF3CT_MMP9: BioMAP Diversity Plus: KF3CT Assay for Matrix Metallopeptidase 9 (MMP9) Biomarker Activity (AID 2283074); conditions: primary human keratinocytes with fibroblasts; actives raise or lower the signal;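 on AC50: MMP9 protein level quantified by ELISA in the co-culture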
Outline: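 Human keratinocyte/foreskin fibroblast co-culture; compound added; 24 h; MMP-9 by ELISA; bidirectional fit vs DMSO baseline.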

[14] = read-out: urokinase plasminogen activator (uPA), PLAU (gene 5328); assay: BSK_KF3CT_uPA: BioMAP Diversity Plus: KF3CT Assay for urokinase plasminogen activator (uPA) Biomarker Activity (AID 2283075); conditions: primary human keratinocytes with fibroblasts; actives raise or lower the signal
Outline: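 ELISA readout of uPA, analyzed for signal gain or loss relative to DMSO, from a human primary keratinocyte–foreskin fibroblast co-culture measured 24 h after chemical treatment.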

CD40, CD40 (gene 958) = assay: BSK_LPS_CD40: BioMAP Diversity Plus: LPS Assay for CD40 Biomarker Activity (AID 2283076); conditions: primary human HUVEC with PBMC; actives raise or lower the signal
Outline: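 Using a multiplexed primary human co-culture (umbilical vein endothelium plus PBMC), CD40 was read by ELISA 24 h after dosing, with cytotoxicity tracked by sulforhodamine B staining of parallel cultures and activity fitted bidirectionally versus DMSO.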

[15] = read-out: Interleukin-8 (IL8), CXCL8 (gene 3576); assay: BSK_LPS_IL8: BioMAP Diversity Plus: LPS Assay for Interleukin-8 (IL8) Biomarker Activity (AID 2283078); conditions: primary human HUVEC with PBMC; actives raise or lower the signal
Outline: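 In this LPS system, chemical-treated human umbilical vein endothelium/PBMC co-cultures were harvested at 24 h for IL-8 ELISA.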

[16] = BSK_LPS_SRB: Viability Assessment in the BioMAP Diversity Plus: LPS Assay (AID 2283079); conditions: primary human HUVEC with PBMC;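 further: total protein by sulforhodamine B absorbance as a cytotoxicity measure; measured one day after compound addition; fitted in both directions against DMSO so loss or gain of signal counts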
Outline: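 Cytotoxicity endpoint in human endothelial–PBMC co-culture: 24 h exposure, then SRB (0.1%) staining, 560 nm read.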

[17] = read-out: E-selectin (Homo sapiens) (UniProt P16581); assay: BSK_LPS_Eselectin: BioMAP Diversity Plus: LPS Assay for Eselectin Biomarker Activity (AID 2283077); conditions: primary human HUVEC with PBMC; actives raise or lower the signal
Outline: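 Dose chemical onto LPS-driven HUVEC/PBMC co-culture; after 24 h, run ELISA for E-selectin; fit up- and down-going responses relative to DMSO control.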

[18] = read-out: Transforming growth factor beta 1 (TGFb1), TGFB1 (gene 7040); assay: BSK_KF3CT_TGFb1: BioMAP Diversity Plus: KF3CT Assay for Transforming growth factor beta 1 (TGFb1) Biomarker Activity (AID 2283072); conditions: primary human keratinocytes with fibroblasts; actives raise or lower the signal
Outline: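 Signal changes in either direction, relative to DMSO, define activity here. TGF-b1 is read by ELISA from a human keratinocyte-fibroblast co-culture 24 h post-dose.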

[19] = BSK_hDFCGF_SRB: Viability Assessment in the BioMAP Diversity Plus: hDFCGF Assay (AID 2283061); conditions: primary human foreskin fibroblasts;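 further: cells exposed to compound for 24 h before the read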
Outline: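 SRB-based viability read on primary human skin fibroblasts at 24 h: TCA fixation, 0.1% dye, 560 nm. Gain or loss of signal is fitted against the DMSO negative control.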

Measured: AC50

Chain of E-selectin (Homo sapiens) (P16581 whole entry, looked up): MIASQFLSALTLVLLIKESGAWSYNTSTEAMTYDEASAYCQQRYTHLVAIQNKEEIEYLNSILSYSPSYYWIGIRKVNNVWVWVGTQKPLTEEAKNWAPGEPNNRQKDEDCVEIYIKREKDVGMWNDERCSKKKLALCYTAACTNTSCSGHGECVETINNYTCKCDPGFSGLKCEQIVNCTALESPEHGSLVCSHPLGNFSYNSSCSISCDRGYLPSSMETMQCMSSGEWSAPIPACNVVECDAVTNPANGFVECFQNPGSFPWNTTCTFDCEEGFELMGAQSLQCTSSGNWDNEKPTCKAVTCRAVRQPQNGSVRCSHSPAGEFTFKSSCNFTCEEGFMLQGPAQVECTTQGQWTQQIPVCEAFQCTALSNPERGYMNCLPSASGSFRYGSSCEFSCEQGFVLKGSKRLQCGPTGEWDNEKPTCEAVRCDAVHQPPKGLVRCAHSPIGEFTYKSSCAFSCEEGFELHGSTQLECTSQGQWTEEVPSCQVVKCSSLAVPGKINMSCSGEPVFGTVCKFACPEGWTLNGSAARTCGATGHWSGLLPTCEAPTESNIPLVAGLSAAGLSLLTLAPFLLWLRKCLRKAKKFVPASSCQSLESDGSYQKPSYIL

CC(C)(C)C(=O)CC(=O)C(F)(F)C(F)(F)C(F)(F)F
not listed: [17] | [18] | [19]
inactive: all other assays above

OCC(F)(F)C(F)(F)C(F)(F)C(F)(F)C(F)(F)C(F)(F)F
inactive: [3] | [4] | [6] | [7] | [8] | [9] | [10] | [11] | [12] | [13] | [14] | CD40, CD40 (gene 958) | [17] | [15] | [16]
active: [1] 48.6 µM and 49.4 µM | [4] 49.3 µM | [6] 47.6 µM

O[Si](c1ccccc1)(c1ccccc1)c1ccccc1
active: [1] 5.61 µM | [6] 5.43 µM | [11] 10.3 µM | [18] 20 µM | [13] 6.74 µM | CD40, CD40 (gene 958) 24.4 µM | [16] 28.6 µM
not listed: [5] | [17] | [19]
inactive: all other assays above

O=C(O)C(F)(OC(F)(F)C(F)(OC(F)(F)C(F)(F)C(F)(F)F)C(F)(F)F)C(F)(F)F (stereo not drawn)
not listed: [2] | [5] | [18]
inactive: all other assays above

CCCCNc1ccccc1
not listed: [5] | [17] | [19]
inactive: all other assays above

C=CC(=O)OCC(F)(F)C(F)(F)C(F)(F)C(F)(F)COC(=O)C=C
active: [1] 5.29 µM and 5.49 µM | [3] 3.49 µM and 3.32 µM | [4] 17.1 µM and 17.3 µM | [5] 3.41 µM and 3.27 µM | [6] 8.89 µM and 8.86 µM | [7] 23 µM and 24.1 µM | [8] 19.3 µM and 20.9 µM | [9] 41.7 µM and 43.2 µM | [10] 18.6 µM and 48.2 µM | [11] 25.7 µM and 33.3 µM | [12] 10.9 µM and 15.4 µM | [13] 30.9 µM and 21.6 µM | [14] 33.8 µM and 37 µM | CD40, CD40 (gene 958) 12.2 µM and 18.5 µM | [17] 17.3 µM and 17.6 µM | [15] 19.2 µM and 16.7 µM | [16] 45.3 µM and 43.4 µM
